From PubChem
PP1 inh: blocks human PP1-alpha phosphatase, a PP5 counter-screen; hit rate 0.9% among 320,000; purified PP1alpha, OMFP fluorescence; AID 2235; inhibition, % at 6.7 µM; P62136;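 active = inhibition above the mean inhibition of all tested compounds plus 3 SD, computed separately for each screening campaign, cut at about 15% in these data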
Beta cell apopt: blocks beta cell apoptosis | hit rate 0.8% among 300,000 | INS-1E cytokine-induced death, ATP luminescence, 48 h; percent of positive-control rescue, neutral wells zero | protection from apoptosis, % (no concentration beside the values);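 active = Every replicate reaches about 75%, or at least half do and their mean reaches it too, limit read from the data; inconclusive = At least half of replicates reach the limit but their mean does not; inactive = Under half of replicates reach the limit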;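 note: higher means more ATP so stronger rescue from cytokine killing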
CSC inhib: cancer stem cell inhibition; inhibition, % at 7.5 µM; hit rate 1.1% among 300,000; AID 2717; cancer stem cell-like cells viability, luminescence; in the data active = inhibition above about 75%; inconclusive = no clear call, values can overlap the other calls; tested in HMLE shEcad cells
PP5 primary: PP5 (human) phosphatase inhibition; P53041; purified PP5c, OMFP substrate fluorescence; inhibition, % at 6.7 µM; hit rate 0.18% among 320,000;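 active = inhibition above the campaign's mean inhibition across all tested compounds plus 3 SD, cut at about 9.5% in these data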
Target sequence (P53041 whole entry, looked up): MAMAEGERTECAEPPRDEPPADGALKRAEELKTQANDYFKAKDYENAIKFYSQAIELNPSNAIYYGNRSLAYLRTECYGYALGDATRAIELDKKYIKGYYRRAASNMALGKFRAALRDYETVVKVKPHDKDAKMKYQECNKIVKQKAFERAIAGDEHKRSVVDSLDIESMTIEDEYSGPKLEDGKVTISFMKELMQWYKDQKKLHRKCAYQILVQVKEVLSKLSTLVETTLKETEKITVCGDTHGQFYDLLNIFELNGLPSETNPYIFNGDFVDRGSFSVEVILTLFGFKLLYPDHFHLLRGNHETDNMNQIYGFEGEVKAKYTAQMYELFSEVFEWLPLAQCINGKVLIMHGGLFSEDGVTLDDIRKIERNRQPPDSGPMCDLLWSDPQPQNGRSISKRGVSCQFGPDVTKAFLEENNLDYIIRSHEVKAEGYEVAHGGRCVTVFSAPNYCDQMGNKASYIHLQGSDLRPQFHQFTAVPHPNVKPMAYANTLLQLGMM
SKKanGAS inh: SKKanGAS growth inhibition | S. pyogenes SKKanGAS, kanamycin growth, BacTiter-Glo, 6 h | inhibition, % at 7.5 µM | hit rate 1.3% among 300,000;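 active = mean replicate score, as percent of positive control median, at least 50; inconclusive = mean below 50 but one replicate at or above 50; inactive = mean and every replicate below 50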;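 note: strain carries kanamycin resistance gene driven by streptokinase promoter and grows in 40 µg/ml kanamycin; loss of luminescence reflects streptokinase promoter inhibition or plain growth inhibition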
Large screens that a line does not name were inactive. In the library only some 3.1% were active in any assay of this set; here they are far more common.

CCn1c(SCc2ccc(OC)c(F)c2)nc2ccccc2c1=O	none (no result: CSC inhib)
O=C(Nc1ccc(Cl)cc1)Nc1nc(-c2ccccc2O)cs1	Beta cell apopt 109, SKKanGAS inh 61
Cc1ccccc1C(=O)Nc1ccc(C(=O)NNC(=O)CCCOc2ccc(Cl)cc2Cl)cc1	none
COc1ccccc1NC(=O)COC(=O)/C=C/c1ccc(OC)c(OC)c1	none (no result: PP1 inh, PP5 primary, SKKanGAS inh)
OC(CNCc1ccco1)Cn1c2ccc(Br)cc2c2cc(Br)ccc21 (stereo not given)	CSC inhib 106, SKKanGAS inh 52
CC(C)n1cc(/C=C/c2cc[n+](C)cc2)c2ccccc21	none (no result: PP1 inh, Beta cell apopt, CSC inhib, PP5 primary)
O=S(=O)(Nc1cccc(C(F)(F)F)c1)c1cccnc1	none
CC(C)CC(=O)NC(C)C(c1cccs1)N1CCOCC1 (stereo not given)	none
COc1ccc(CCn2c(=O)c3cccnc3n(Cc3cccc([N+](=O)[O-])c3)c2=O)cc1OC	none (no result: SKKanGAS inh)
O=C1C2C(c3ccccc3)=NN(c3ccccc3)C2C(=O)N1c1ccccc1 (stereo not given)	SKKanGAS inh 107.5
CCOC(=O)N1CCN(C(=O)CCNS(=O)(=O)c2ccc3c(c2)c(=O)n(C)c(=O)n3C)CC1	none
CC1Cc2ccccc2N1C(=O)CN1C(=O)NC2(CCCCC2)C1=O (stereo not given)	none (no result: SKKanGAS inh)
COc1ccc(/C=C(/NC(=O)c2ccccc2)c2nc3ccc(Cl)cc3[nH]2)cc1OC	none
CCc1c(C)nc2ncnn2c1Nc1ccc(C)cc1	none
Cc1ccc(-c2cc(-c3cccc(F)c3)n[nH]2)c(O)c1	SKKanGAS inh 52
N/C(=N\NC(=O)c1sccc1OCc1ccc(Cl)cc1Cl)c1ccccn1	Beta cell apopt 77.9, SKKanGAS inh inconclusive
CC1CCc2c(sc3nc(C4CC4)nc(N4CCN(C(=O)c5ccco5)CC4)c23)C1 (stereo not given)	Beta cell apopt 98, SKKanGAS inh 58
Cc1c(C(=O)Nc2ccc(S(=O)(=O)Nc3ncccn3)cc2)oc2ccc(Cl)cc12	none
CCOc1ccc(/C=N/Nc2cc(N3CCOCC3)nc(C)n2)c(O)c1	SKKanGAS inh 65
C/C(=N\NC(=O)c1cc(C)nc2ccccc12)c1ccccn1	Beta cell apopt 104, CSC inhib 96 (no result: SKKanGAS inh)
COc1ccc(OCC(=O)NNC(=S)NC(=O)C2CC2)cc1	SKKanGAS inh 63 (no result: PP1 inh, CSC inhib, PP5 primary)
Cc1c(C(=O)CN2CCCC(C)(C)C2)c2ccccc2n1C	none
CS(=O)(=O)N(CC(=O)NCCSCc1c(F)cccc1Cl)c1ccc2c(c1)OCO2	none
Cn1c(O)c(N=NC(=O)c2cc(-c3cccs3)nc3ccccc23)c2ccccc21	SKKanGAS inh 80.0 (no result: CSC inhib)
COc1ccc(-c2c[n+]3c(n2-c2ccccc2)CCCCC3)cc1	Beta cell apopt 115
Cc1cc(C)c(S(=O)(=O)/N=C2\C=C(NS(=O)(=O)c3ccccc3)C(=O)c3ccccc32)c(C)c1	none (no result: Beta cell apopt)
Nc1nc(=S)c2ncn([C@@H]3O[C@H](CO)[C@@H](O)[C@H]3O)c2[nH]1	CSC inhib 97.8 (no result: SKKanGAS inh)
Cc1csc(CN(C)C(=O)C2CCC(=O)N(CCN(C)C)C2)n1 (stereo not given)	none
Cc1cc(NC(=O)CC2CCCC2)n(-c2nc3ccccc3[nH]2)n1	SKKanGAS inh 51
O=C(Nc1nc2ccccc2s1)c1cc(-c2ccccc2)nn1-c1ccccc1	Beta cell apopt 111
COc1ccc(C2c3ccsc3CCN2C(C)=O)cc1 (stereo not given)	none
COc1ccc(C(Nc2cc(C)ccn2)c2ccc3ccc(C)nc3c2O)cc1 (stereo not given)	SKKanGAS inh 61
CN(Cc1ccccc1)C(=O)COC(=O)C1CCN(S(=O)(=O)c2ccc(Cl)c(C(F)(F)F)c2)CC1	none
COc1ccc(-c2c[n+]3c(n2-c2ccc(C)cc2)CCCCC3)cc1	Beta cell apopt 127
O=C(/C=C/c1cc(Br)ccc1F)OCC(=O)N1CCOCC1	none (no result: PP1 inh, PP5 primary, SKKanGAS inh)
Cc1cc(N2CCC(C)CC2)nc(-n2nc(C)cc2C)n1	SKKanGAS inh 95
CCc1ccc(S(=O)(=O)/N=C2\C=C(Nc3ccc(O)cc3)C(=O)c3ccccc32)cc1	Beta cell apopt 115, SKKanGAS inh 109 (no result: CSC inhib)
COc1cc(NC(=O)c2ccc3c(c2)S(=O)(=O)N=C2CCCCCN23)cc(OC)c1	none (no result: Beta cell apopt)
COc1ccc(NC(=O)Cc2nnc(SCC(=O)c3ccccc3)n2C)cc1	none (no result: CSC inhib)
CC(=O)Oc1ccc(N(C(C)=O)S(=O)(=O)c2ccc(C)cc2C)c2ccccc12	none (no result: PP1 inh, Beta cell apopt, CSC inhib, PP5 primary)
CSCc1nnc(NC(=O)c2ccc(S(=O)(=O)N(CC(C)C)CC(C)C)cc2)o1	SKKanGAS inh 80 (no result: PP1 inh, Beta cell apopt, CSC inhib, PP5 primary)
COc1ccc(C=C(c2nc3ccccc3s2)c2nc3ccccc3s2)cc1O	none
CN(C)S(=O)(=O)c1ccc(Cl)c(NC(=O)CN2CCCCCC2)c1	none
O=c1c2c3c(sc2n(CCN2CCCCC2)c(=O)n1Cc1ccco1)CCCCC3	Beta cell apopt 93
C#CCOCCOCCOCCNc1nc(N2CCN(C(=O)CCCCCCCCCCNC(=O)[C@@H](CCC(=O)O)n3cc(CCCCCN)nn3)CC2)nc(N2CCN(C(=O)CCCCCCCCCCNC(=O)[C@H](CO)n3cc(CCCCCN)nn3)CC2)n1	PP1 inh 15 (no result: SKKanGAS inh)
O=[N+]([O-])c1ccc(S(=O)(=O)N2CCN(c3ccnc4cc(Cl)ccc34)CC2)cc1	PP1 inh 17
CCn1ccnc1CN(C)Cc1cn(-c2cccc(C)c2)nc1-c1cccc(F)c1	none
Cc1ccc(C(=O)Nc2nnc(S(=O)(=O)N3CCN(c4ccc(F)cc4)CC3)s2)cc1	SKKanGAS inh 54.2
Cc1ccccc1CSCC(=O)NCc1ccco1	none
COc1cc(C(=O)N2CCN(S(=O)(=O)c3ccc(C)cc3C)CC2)ccc1OCC(=O)N1CCOCC1	none (no result: CSC inhib, SKKanGAS inh)
Cc1ccc(C)c(NC(=O)c2ccccc2NS(=O)(=O)c2cc([N+](=O)[O-])ccc2C)c1	Beta cell apopt 111.6, CSC inhib 97.4 (no result: SKKanGAS inh)
COc1cc(F)c(C2=CC(=O)C[C@H](c3ccc(Cl)cc3)C2)cc1F	CSC inhib 78 (no result: SKKanGAS inh)
c1ccc(Nc2ccccc2Nc2ccccn2)nc1	none (no result: CSC inhib)
CCN1CCCC1CNC(=O)c1ccc(Sc2ccc(F)cc2)c([N+](=O)[O-])c1 (stereo not given)	CSC inhib 78.5
CCOc1ccc(N=Nc2c(=O)[nH]n3c(=O)c4c([nH]c23)CCCC4)cc1	none
Cc1cc(C)c2nc(C)cc(N/N=C/c3ccc(O)cc3)c2c1	CSC inhib 102.5 (no result: Beta cell apopt)
CCc1ccc2nc(Nc3nc(COC)cc(=O)[nH]3)nc(C)c2c1	none (no result: Beta cell apopt, CSC inhib)
O=C(Nc1ccc(F)cc1)C1=CC(=O)N2CCN=C2S1	none
Cc1ccc(-c2ccc(SCC(=O)c3ccccc3)nn2)cc1	none
CN(C)N1C(N)=C(C#N)C(c2ccc3c(c2)OCO3)C2=C1CCCC2=O (stereo not given)	none
O=C(NC1CCCC1)c1cc(COc2ccc3ncccc3c2)on1	Beta cell apopt 104.3
C[C@H](CO)N1C[C@H](C)[C@@H](CN(C)Cc2ccc(C(=O)O)cc2)Oc2c(NS(=O)(=O)c3ccc(F)cc3)cccc2C1=O	none (no result: PP1 inh, PP5 primary, SKKanGAS inh)
C/C(=N\Nc1nc(C)cc(-c2ccccc2)n1)c1ccc(F)cc1	Beta cell apopt 78
O=C(/C=C/c1ccccc1)NC(NC(=S)Nc1cccc(Cl)c1)C(Cl)(Cl)Cl (stereo not given)	SKKanGAS inh 101 (no result: Beta cell apopt)
CCCc1c(-c2ccc(O)cc2)nn(-c2ccc(O)cc2)c1-c1ccc(O)cc1	CSC inhib 84
O=C(Nc1cccc(-c2csc(Nc3ccc(Cl)cc3)n2)c1)c1ccccc1	SKKanGAS inh 91
